USP2a block: blocks human ubiquitin-specific protease USP2a. O75604. USP2 core, Ub-CHOP2 coupled fluorogenic reporter, 485/531. Potency, µM (doses to about 38.3 µM), for inactives: at the highest dose activity change, negative = inhibition, hits mostly inhibitors. 330,000 compounds, 0.01% hits. AID 463254;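 further: plate controls were DMSO wells for no effect and full inhibition by NEM control for full effect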
Target sequence (O75604 whole entry, looked up): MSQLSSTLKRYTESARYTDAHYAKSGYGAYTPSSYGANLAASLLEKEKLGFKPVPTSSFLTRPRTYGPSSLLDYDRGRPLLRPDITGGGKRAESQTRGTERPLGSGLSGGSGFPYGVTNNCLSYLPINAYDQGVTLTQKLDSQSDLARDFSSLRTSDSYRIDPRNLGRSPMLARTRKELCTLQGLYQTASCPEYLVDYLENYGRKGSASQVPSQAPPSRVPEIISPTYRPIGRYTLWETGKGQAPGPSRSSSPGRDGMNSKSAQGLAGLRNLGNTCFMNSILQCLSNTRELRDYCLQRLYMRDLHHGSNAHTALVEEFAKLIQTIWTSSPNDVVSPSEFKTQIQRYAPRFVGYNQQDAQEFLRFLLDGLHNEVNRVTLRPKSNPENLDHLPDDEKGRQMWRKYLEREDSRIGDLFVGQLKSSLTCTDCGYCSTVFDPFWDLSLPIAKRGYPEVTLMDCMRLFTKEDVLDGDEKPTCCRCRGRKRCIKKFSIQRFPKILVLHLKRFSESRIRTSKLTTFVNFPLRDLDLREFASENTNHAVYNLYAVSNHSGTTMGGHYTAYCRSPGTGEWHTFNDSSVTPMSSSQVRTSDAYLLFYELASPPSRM
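Deubiquitinase activity read as fluorescence (485/531 nm) after Ub-CHOP2 cleavage activates the enterokinase reporter on its substrate; USP2 core 10nM, Ub-CHOP2 and substrate 25nM each, 30min compound preincubation then 60min RT; data normalized to NEM, curves fitted.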
ALOX12 inh: inhibitors of human 12S-lipoxygenase ALOX12 | purified 12hLO, xylenol orange hydroperoxide absorbance | Potency, µM (top dose mostly 108 µM), for inactives: at the highest dose activity change, negative = inhibition, most hits filed as inhibitors | 580,000 compounds, 1.1% hits | AID 1671190; further: on the % scale 0 is the no-effect control and ±100 the full control effect
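Purified human 12hLO (150 nM final) in 25 mM Hepes, 0.01% Triton X-100, pH 7.0 was preincubated 15 min at room temperature with compound. Then 40 uM arachidonic acid was added, 30 min. Hydroperoxide was read by Fe-XO absorbance ratio 573/405 nm.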
TSG101-PTAP inh: blocks PTAP/TSG101 interaction to inhibit HIV-1 budding. Q99816. Fluorescence polarization, FITC-PTAP peptide / Tsg101 binding. Potency, µM (titrated, usually from 115 µM), for the others: top-dose activity change, negative = inhibition, usual class: inhibitors. 340,000 tested, under 10 active; active means well fitted inhibition curve with a large enough effect in the main read-out, with a control signal flat, not every such curve was filed as active; inconclusive means small, poorly fitted or top-dose-only effect, or effect the other way, or a change in a side signal; inactive means no such curve, though single readings can be large or run the other way; further: % of control where 0% means no effect
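Steps: Tsg101 binding domain dispensed (10 uM final), compounds pinned in DMSO, FITC-labeled PTAP-motif peptide added (50 nM final); after 20 min binding at room temperature, polarization measured.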
Eya2 phos inh: blocks the phosphatase activity of human Eya2. O00167. recombinant Eya2, OMFP fluorescence dephosphorylation (OMFP is methylfluorescein phosphate). Potency, µM (top dose mostly 76.9 µM), without a hit: at the highest dose activity, negative = inhibition, actives largely listed as inhibitors. 330,000 compounds, 0.006% hits; further: on the % scale 0 is the no-effect control and ±100 the full control effect
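Eya2 (0.2 uM) preincubated 10 min at ambient with compound, then OMFP substrate added at 50 uM; 10 min reaction in 50 mM HEPES pH 7.5, 50 mM NaCl, 5 uM MgCl2, 0.05% BSA, 1 mM DTT. Fluorescence read at Ex 485/Em 525 nm.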
An asterisk follows results filed as active; ? = inconclusive; / = not tested or not shown; ! = a repeat was not active; [ ] = remark or other dose. Sampled rows, rich in hits. Any-hit rate of the full collection: about 1.1%. Unless noted, the call rests on the fitted dose curve; in most records, active means well fitted curve in the direction sought with a large enough effect; inconclusive means small, poorly fitted or top-dose-only effect, or another doubt; inactive means no such curve, though single readings can be large; an effect the other way counts as inactive or inconclusive. Potency means the concentration at half of the fitted maximal effect.

SMILES | USP2a block | ALOX12 inh | TSG101-PTAP inh | Eya2 phos inh
CC(C)(C)c1ccc(-c2cn(C[C@H]3CC4CCN3C[C@@H]4C(=O)NCc3ccccc3)nn2)cc1 (stereo not given in full) | / | -9% | / | /
Cc1cc(C)cc(OCCOc2cccc(C=C3C(=O)NC(=O)NC3=O)c2)c1 | -1% | 13µM* | -2% | 3%
CN(C)C(CSS(=O)(=O)c1ccccc1)CSS(=O)(=O)c1ccccc1 | / | 0.71µM* | / | /
O=C1NC(=O)N(c2cccc(Cl)c2)C(=O)/C1=C\c1ccc(Sc2nc3ccccc3[nH]2)o1 | 1% | 10µM* | -2% | 3%
COC(=O)C1=Nc2ccccc2/C1=C\c1c(O)n(-c2ccc(Br)cc2)c(=O)[nH]c1=O | 1% | 35µM* | 0% | 5%
O=C1NC(=O)N(c2ccccc2F)C(=O)/C1=C/c1ccc(Sc2nc3ccccc3[nH]2)o1 | ? | 32µM* | -1% | -4%
CC(=O)Nc1ccc(S(=O)(=O)NC[C@H]2C[C@@H]3CCN2C[C@@H]3c2cc(-c3ccc(N(C)C)cc3)nc(C)n2)cc1 | / | -11% | / | /
Cc1ccc(OCCOc2cccc(C=C3C(=O)NC(=O)NC3=O)c2)cc1 | 2% | 32µM* | -4% | -7%
COC(=O)C1=Nc2ccccc2/C1=C\c1c(O)n(-c2ccc(OC)cc2)c(=O)[nH]c1=O | -2% | ? | -4% | 10%
O=C1NC(=O)N(c2ccccc2)C(=O)/C1=C/c1ccc(Sc2ccccc2)o1 | 7% | / | -4% | 1%
CCOC(=O)c1c(C)n(Cc2ccccc2)c2ccc(O)cc12 | 1% | ? | -2% | -15%
CNCc1cn(C[C@H]2C[C@@H]3CCN2C[C@@H]3C(=O)NC2CCCCC2)nn1 | / | -3%[176 µM] | / | /
O=C(Cc1ccccc1)N1CCN(CCCc2ccccc2)CC1 | 1% | 0.89µM* | -6% | ?
O=C1NC(=O)C(=Cc2ccccc2OCCOc2ccc([N+](=O)[O-])cc2)C(=O)N1 | -1% | / | 0% | ?
COC(=O)c1c(C)n(Cc2ccccc2)c2ccc(O)cc12 | 1% | 16µM*! | -8% | 2%
CCOc1cccc(N2C(=O)/C(=C/c3ccco3)C(=O)NC2=S)c1 | 4% | 11µM* | -3% | ?
COc1cccc(N2C(=O)/C(=C/c3ccc(C)o3)C(=O)NC2=S)c1 | 0% | 10µM* | 1% | 2%
COc1ccccc1CC(=O)N1CCN(CCc2ccccc2)CC1 | -1% | -29% | 0% | -9%
CNCC/C=C\c1cccnc1 | / | 25µM* | / | /
O=C1NC(=S)N(c2ccccc2)C(=O)/C1=C/c1ccco1 | ? | ? | -2% | 2%

Source: PubChem BioAssay
